High-throughput results: PubChem, several laboratories
Most compounds without a hit are left out; they make up all but 7% or so of the library.
rCAG binder = r(CAG) repeat RNA binding; 370,000 compounds, 1.3% hits; inhibition, % at 3 µM; AID 651821; TO-PRO-1 dye displacement fluorescence;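 active means inhibition above the plate cutoff, the mean of all test compounds on that plate plus 3 SD, cut at about 35% in these data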;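 further: higher means more dye released from RNA so lower well fluorescence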
KLK7 zymogen act = activators of human kallikrein-7 zymogen | purified proKLK7, EDANS-DABCYL substrate fluorescence; 100% is mature enzyme control, 0% vehicle | activation, % at 7 µM | 370,000 compounds, 0.9% hits | AID 652039;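 active means activation above the mean of all tested compounds plus 3 SD, computed per campaign excluding outliers beyond control limits, cut at about 13% in these data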
AHR activator = activates the human aryl hydrocarbon receptor. AID 2796. AHR-responsive luciferase reporter cells, luminescence. activation, % at 5 µM. 320,000 compounds, 2.5% hits; in the data active means activation above about 47%
ADAM10 inh = ADAM10 inhibition, QFRET primary screen | 370,000 compounds, 0.62% hits | AID 720582 | recombinant ADAM10, EDANS/DABCYL FRET peptide cleavage, 3 h | inhibition, % at 7 µM;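 active means inhibition above a per-campaign cutoff equal to the mean of compounds falling between control-based bounds plus 3 SD, cut at about 20% in these data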
Target sequence (O14672 214-748 limits assumed): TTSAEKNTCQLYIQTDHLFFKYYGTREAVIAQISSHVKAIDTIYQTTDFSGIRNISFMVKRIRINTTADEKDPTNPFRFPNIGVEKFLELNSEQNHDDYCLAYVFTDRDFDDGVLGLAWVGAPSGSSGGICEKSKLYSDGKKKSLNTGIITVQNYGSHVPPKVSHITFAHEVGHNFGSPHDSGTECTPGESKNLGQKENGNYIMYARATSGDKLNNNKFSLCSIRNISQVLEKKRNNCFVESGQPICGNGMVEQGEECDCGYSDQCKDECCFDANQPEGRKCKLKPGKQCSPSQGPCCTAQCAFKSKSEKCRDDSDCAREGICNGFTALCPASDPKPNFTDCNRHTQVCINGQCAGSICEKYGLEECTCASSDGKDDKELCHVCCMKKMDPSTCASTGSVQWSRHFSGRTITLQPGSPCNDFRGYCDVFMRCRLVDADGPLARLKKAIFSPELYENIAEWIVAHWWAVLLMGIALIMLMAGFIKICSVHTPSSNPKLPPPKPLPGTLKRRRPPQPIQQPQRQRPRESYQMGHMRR
ADAM17 inh = inhibitors of human ADAM17. P78536. recombinant ADAM17, EDANS/DABCYL FRET peptide cleavage. inhibition, % at 6.95 µM. 370,000 compounds, 0.83% hits. AID 720648;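 active means inhibition above the mean of compounds lying between control limits plus 3 SD, set per campaign, cut at about 8.5% in these data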
NR3A LBD binder = modulates the human NR3A ligand-binding domain; NR3A LBD differential scanning fluorimetry, Tm shift; 0% = protein alone, 100% = glycine-bound protein; Tm shift relative to glycine control, % at 25 µM; 340,000 compounds, 2.5% hits;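 active means melting temperature shift of at least 10% of the positive control shift, at one fixed dose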
rCAG bind conf = r(CAG) RNA repeat binding, confirmation. TO-PRO-1 dye displacement fluorescence. shares compounds with rCAG binder. inhibition, % at 3 µM. AID 652065. 4,300 compounds, 70% hits;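 active means inhibition above a per-plate cutoff, the mean inhibition of sample wells plus 3 SD, cut at about 35% in these data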;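 further: loss of TO-PRO-1 fluorescence as compound displaces dye from 1x1 AA loop RNA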
DNA CAG counter = DNA CAG dye complex inhibition counter-screen; shares compounds with rCAG binder; d(CAG) DNA oligo TO-PRO-1 dye displacement, fluorescence; inhibition, % at 3 µM; 4,300 compounds, 94% hits;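 active means inhibition above its plate's cutoff, the mean test-well inhibition plus 3 SD, cut at about 4.8% in these data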;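 further: hits displace the dye from DNA and so lower well fluorescence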
Numbers stand for hits; 0 = inactive; - = no result given.

SMILES	rCAG binder	KLK7 zymogen act	AHR activator	ADAM10 inh	ADAM17 inh	NR3A LBD binder	rCAG bind conf	DNA CAG counter
CCOC(=O)C1CCCN(C/C(O)=C(\C#N)c2nc(-c3ccc(Cl)cc3)cs2)C1 (stereo not given)	35	0	0	0	0	0	58	17
COc1ccc(Cc2nnc(SCC(=O)Nc3cc(Cl)ccc3C)[nH]c2=O)cc1	45.3	0	0	0	0	0	36.5	8.2
O=C(NC1CC1)c1c[nH]c2ccc(S(=O)(=O)Nc3cccc(C(F)(F)F)c3)cc2c1=O	36	0	0	0	0	11	0	6.0
CC(C)c1c(C(=O)N/N=C/c2ccoc2)nnn1-c1nonc1N	0	0	0	0	0	0	-	-
CCOC(=O)C1=C(N)n2c(s/c(=C\c3ccco3)c2=O)=C(C(=O)OC(C)C)C1c1ccco1 (stereo not given)	40.4	0	0	0	0	0	0	7.1
CC1(C(=O)NS(=O)(=O)c2ccc3ccccc3c2)CCN1C(=O)CC1CCCCC1 (stereo not given)	39	0	-	0	0	-	57	20
Cc1sc2nc(SCC(=O)c3ccc(O)c(O)c3)n(C)c(=O)c2c1C	49.0	0	-	0	0	-	49.5	25.0
COc1ccc(C(=O)NNC(=O)C(=O)/C=C(\O)c2ccc(C)cc2)cc1	47.1	0	0	0	0	0	0	10.8
O=C(Nc1ccc(S(=O)(=O)Nc2nccs2)cc1)C1CC(=O)N(c2ccc(Cl)cc2)C1 (stereo not given)	53.9	0	0	0	0	0	41.1	15.0
COc1ccc(C2C3=C(N=C4SCC(=O)N42)c2ccccc2CC3)cc1 (stereo not given)	0	0	0	0	0	0	-	-
O=C(CN1CCOCC1)NNc1c2ccccc2nc2ccccc12	0	0	0	0	0	0	-	-
CC/C(=N/Nc1cccc(C)c1)c1cnnc(SC)n1	0	0	0	0	0	0	-	-
COC(=O)[C@]12C[C@H](CC(=O)N3CCN(C(=O)c4ccco4)CC3)C(=O)N(CCc3ccc(OC)c(OC)c3)C1=C[C@H](C(C)(C)C)O[C@@H]2C	0	0	-	0	0	-	-	-
O=C(NCc1ccccc1)c1c[nH]c2ccc(S(=O)(=O)Nc3ccc4c(c3)OCCO4)cc2c1=O	37	0	0	0	0	12	0	12
c1ccc(CCNc2ccc3ncc(-c4cccc5ccccc45)n3n2)nc1	0	0	-	0	0	-	-	-
O=C(O)CCN1C(=O)/C(=C/c2ccc(-c3nc4ccccc4s3)o2)SC1=S	55	0	0	0	0	0	85	53
O=C(Nc1nnc(C2CC2)o1)c1ccc(S(=O)(=O)N2CCCc3ccccc32)cc1	36	0	0	0	0	0	0	11
O=C(N/N=C/c1ccc(F)cc1)c1sccc1OCc1ccc(F)cc1	0	0	0	0	0	0	-	-
CCOC(=O)CSc1nc2c(sc(=S)n2-c2ccc(CC)cc2)c(=O)[nH]1	60	0	0	0	0	0	65	26
CCOC(=O)[C@]12CCCC=C1N(Cc1ccc(OC)cc1)C(=O)[C@@H]2CC(=O)N1CCN(C(=O)c2ccco2)CC1	0	0	-	0	0	-	-	-
O=C(CSc1nc2ccccc2c(=O)n1-c1ccc(Cl)cc1)NNC(=S)Nc1ccccc1	48.9	0	-	0	0	-	38.4	16.7
Cc1cccc(S(=O)(=O)Nc2nc3ccccc3nc2Nc2cccc(C(=O)O)c2)c1	52.8	0	0	0	0	0	56.6	20.4
O=C(O)C/C(=C\c1cc2c(cc1Br)OCO2)c1nc2ccccc2s1	35.1	0	0	0	0	0	36.0	9.5
Cc1ccc(OCC(=O)Nc2nnc(S(=O)(=O)N3CCCCC3)s2)cc1	50	0	0	0	0	0	41	18
O=C(O)c1ccccc1-n1ncc2c1/C(=C/c1ccc(Cl)cc1)CC2	38	0	0	0	0	-	0	11
O=C(Nc1ccc(N2C(=O)C3C4C=CC(C4)C3C2=O)cc1)Nc1nnc(C(F)(F)F)s1 (stereo not given)	54.8	0	0	0	0	19.6	39.9	15.8
Cc1cc(N2C(=O)C(O)=C(C(=O)c3cc4ccccc4o3)C2c2cccc(Br)c2)no1 (stereo not given)	69.5	0	0	0	0	0	79.3	45.8
